This is an account of results in PubChem BioAssay (EPA / NIEHS).

Common to all, as to conditions: mRNA level, 48 h; actives raise or lower the signal
Read-out in assay [1]: Cyclin D2 (CCND2), CCND2 (gene 894)
In words: LTEA_HepaRG_CCND2: Life Technologies and Expression Analysis (LTEA) Assay for Cyclin D2 (CCND2) using HepaRG (AID 2283449).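 Further: CCND2 transcript measured by TaqMan qRT-PCR and normalised to three housekeeping genes.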 The gist of the method: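 HepaRG, 48 h dosing, 8-pt half-log curve from 100 uM, 0.5% DMSO; duplicate wells. Readout: CCND2 transcript by microfluidic qRT-PCR, housekeeping-normalised; bidirectional fit vs DMSO baseline.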

Read-out in assay [2]: Cyclin Dependent Kinase Inhibitor 1A (CDKN1A), CDKN1A (gene 1026)
Description: LTEA_HepaRG_CDKN1A: Life Technologies and Expression Analysis (LTEA) Assay for Cyclin Dependent Kinase Inhibitor 1A (CDKN1A) using HepaRG (AID 2283450). The gist of the method:
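Gain or loss of CDKN1A transcript is scored by bidirectional fitting against 0.5% DMSO vehicle. Human HepaRG cultures receive chemicals for 48 h across an 8-point series peaking at 100 uM; expression comes from qRT-PCR.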

Read-out in assay [3]: catalase (CAT), CAT (gene 847)
Description: LTEA_HepaRG_CAT: Life Technologies and Expression Analysis (LTEA) Assay for catalase (CAT) using HepaRG (AID 2283452). In a few lines:
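HepaRG cells in serum-free induction medium, 0.5% DMSO vehicle, exposed 48 h in duplicate over 8 half-log concentrations from 100 uM. CAT mRNA measured by qRT-PCR, normalized to ACTB, GAPDH, POLR2A; bidirectional fit versus DMSO.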

Read-out in assay [4]: flavin-containing dimethylaniline monooxygenases 3 (FMO3), FMO3 (gene 2328)
In words: LTEA_HepaRG_FMO3: Life Technologies and Expression Analysis (LTEA) Assay for flavin-containing dimethylaniline monooxygenases 3 (FMO3) using HepaRG (AID 2283453).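 On AC50: differentiated human HepaRG liver cells in serum-free induction medium.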 The gist of the method: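 Eight-point concentration-response in serum-free HepaRG cultures (top 100 uM, 0.5% DMSO, 48 h). Read-out: FMO3 mRNA level normalized to three endogenous control genes, fitted bidirectionally versus vehicle.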

Read-out in assay [5]: Cytochrome P450 (CYP1A1), CYP1A1 (gene 1543)
Description: LTEA_HepaRG_CYP1A1: Life Technologies and Expression Analysis (LTEA) Assay for Cytochrome P450 (CYP1A1) using HepaRG (AID 2283454). In a few lines: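 Using HepaRG cultures with 0.5% DMSO as vehicle, eight-concentration exposures (max 100 uM) lasted 48 h. Transcript levels were measured by TaqMan qRT-PCR and normalized to ACTB, GAPDH and POLR2A.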

Read-out in assay [6]: CFLAR gene, CFLAR (gene 8837)
Description: LTEA_HepaRG_CFLAR: Life Technologies and Expression Analysis (LTEA) Assay for CFLAR gene using HepaRG (AID 2283455). The gist of the method: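 qRT-PCR read-out (Fluidigm/TaqMan) of CFLAR mRNA, normalized to three housekeeping genes, in differentiated human HepaRG cells after 48 h chemical exposure; 8-point half-log series from 100 uM in 0.5% DMSO; bidirectional curve fitting versus DMSO.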

Read-out in assay [7]: Forkhead box O1 (FOXO1), FOXO1 (gene 2308)
In words: LTEA_HepaRG_FOXO1: Life Technologies and Expression Analysis (LTEA) Assay for Forkhead box O1 (FOXO1) using HepaRG (AID 2283456). The gist of the method:
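HepaRG, 48 h exposure, 8-pt half-log series from 100 uM in 0.5% DMSO, duplicates; Fluidigm qRT-PCR mRNA, housekeeping-normalised; bidirectional fit vs DMSO baseline.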

Read-out in assay [8]: growth arrest and DNA damage 45 (GADD45A), GADD45A (gene 1647)
In words: LTEA_HepaRG_GADD45A: Life Technologies and Expression Analysis (LTEA) Assay for growth arrest and DNA damage 45 (GADD45A) using HepaRG (AID 2283458). In a few lines:
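Eight-point concentration-response in HepaRG cells: 48 h chemical exposure, 0.5% DMSO vehicle, top dose 100 uM. Normalized qRT-PCR mRNA readout with bidirectional fitting relative to DMSO.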

Read-out in assay [9]: Forkhead box O3 (FOXO3), FOXO3 (gene 2309)
In words: LTEA_HepaRG_FOXO3: Life Technologies and Expression Analysis (LTEA) Assay for Forkhead box O3 (FOXO3) using HepaRG (AID 2283459). In a few lines:
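qRT-PCR readout of FOXO3 transcript, normalized to three housekeeping genes (ACTB, GAPDH, POLR2A); gain or loss fitted against 0.5% DMSO vehicle. HepaRG cells, 48 h chemical exposure, 8-point half-log series, top 100 uM.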

Read-out in assay [10]: ABC Transporter (ABCB1), ABCB1 (gene 5243)
In words: LTEA_HepaRG_ABCB1: Life Technologies and Expression Analysis (LTEA) Assay for ABC Transporter (ABCB1) using HepaRG (AID 2283460). In a few lines: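 HepaRG, 48 h exposure, 8-pt half-log series from 100 uM, 0.5% DMSO vehicle, duplicates. Readout: ABCB1 transcript by Fluidigm TaqMan qRT-PCR, housekeeping-normalized; bidirectional curve fit vs DMSO baseline.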

Read-out in assay [11]: growth arrest and DNA damage 45 (GADD45B), GADD45B (gene 4616)
Description: LTEA_HepaRG_GADD45B: Life Technologies and Expression Analysis (LTEA) Assay for growth arrest and DNA damage 45 (GADD45B) using HepaRG (AID 2283461). In a few lines: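 Human HepaRG monolayers receive chemicals for 48 h at eight half-log concentrations, highest 100 uM, in 0.5% DMSO. Expression is measured by TaqMan qRT-PCR and normalized to ACTB, GAPDH and POLR2A.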

Read-out in assay [12]: ABC Transporter (ABCB11), ABCB11 (gene 8647)
In words: LTEA_HepaRG_ABCB11: Life Technologies and Expression Analysis (LTEA) Assay for ABC Transporter (ABCB11) using HepaRG (AID 2283463). In a few lines: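 HepaRG, 48 h exposure, 8-pt half-log CRC top 100 uM, 0.5% DMSO vehicle, duplicates. Readout: TaqMan qRT-PCR of ABCB11 mRNA, housekeeping-normalized (ACTB/GAPDH/POLR2A). Bidirectional fit vs DMSO baseline.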

Read-out in assay [13]: ABC Transporter (ABCC2), ABCC2 (gene 1244)
In words: LTEA_HepaRG_ABCC2: Life Technologies and Expression Analysis (LTEA) Assay for ABC Transporter (ABCC2) using HepaRG (AID 2283464). In a few lines:
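After plating and 48 h culture, HepaRG medium is replaced with serum-free induction medium and chemicals are added (8 concentrations, max 100 uM, 0.5% DMSO) for 48 h. Total RNA then undergoes qRT-PCR for ABCC2 with housekeeping normalization.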

Read-out in assay [14]: Broad substrate specificity ATP-binding cassette transporter ABCG2 (Homo sapiens) (UniProt Q9UNQ0)
In words: LTEA_HepaRG_ABCG2: Life Technologies and Expression Analysis (LTEA) Assay for ABC Transporter (ABCG2) using HepaRG (AID 2283465). The gist of the method:
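HepaRG, 48 h exposure, 8-pt half-log series from 100 uM, 0.5% DMSO vehicle, duplicates. Readout: ABCG2 transcript by qRT-PCR (Fluidigm array), housekeeping-normalized; bidirectional curve fit relative to DMSO baseline.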

Read-out in assay [15]: ATP-citrate lyase (ACLY), ACLY (gene 47)
In words: LTEA_HepaRG_ACLY: Life Technologies and Expression Analysis (LTEA) Assay for ATP-citrate lyase (ACLY) using HepaRG (AID 2283466). In a few lines:
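qRT-PCR readout of ACLY transcript after 48 h chemical treatment of HepaRG cells; expression normalized to three housekeeping genes. Eight-point half-log series, highest 100 uM, 0.5% DMSO vehicle. Gain or loss fitted against DMSO baseline.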

Read-out in assay [16]: Peroxisomal acyl-coenzyme A oxidase 1 (ACOX1) gene, ACOX1 (gene 51)
Description: LTEA_HepaRG_ACOX1: Life Technologies and Expression Analysis (LTEA) Assay for Peroxisomal acyl-coenzyme A oxidase 1 (ACOX1) gene using HepaRG (AID 2283467). The gist of the method:
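HepaRG, 48 h chemical exposure, 8-pt half-log series from 100 uM top, 0.5% DMSO vehicle, duplicates. Readout: ACOX1 mRNA by Fluidigm qRT-PCR, housekeeping-normalized; bidirectional fit vs DMSO baseline.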

Read-out in assay [17]: Alkaline Phosphatase, Placental (ALPP) gene, ALPP (gene 250)
In words: LTEA_HepaRG_ALPP: Life Technologies and Expression Analysis (LTEA) Assay for Alkaline Phosphatase, Placental (ALPP) gene using HepaRG (AID 2283468).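 On AC50: differentiated human HepaRG liver cells in serum-free induction medium.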 In a few lines:
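Using human liver HepaRG cells, chemicals are tested in duplicate over 48 h at half-log concentrations topping at 100 uM; phenobarbital 1 mM serves as induction control. ALPP mRNA change by qRT-PCR, bidirectional fit against vehicle.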

Read-out in assay [18]: Cyclin D1 (CCND1), CCND1 (gene 595)
Description: LTEA_HepaRG_CCND1: Life Technologies and Expression Analysis (LTEA) Assay for Cyclin D1 (CCND1) using HepaRG (AID 2283451).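 Further: differentiated human HepaRG liver cells in serum-free induction medium; TaqMan qRT-PCR transcript level normalised to ACTB GAPDH and POLR2A housekeeping genes.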 The gist of the method: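 Expression change is measured by qRT-PCR in HepaRG cells after 48 h treatment across eight concentrations topping at 100 uM, with duplicate wells and DMSO (0.5%) serving as baseline for bidirectional fitting.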

Read-out in assay [19]: ABC Transporter (ABCC3), ABCC3 (gene 8714)
Description: LTEA_HepaRG_ABCC3: Life Technologies and Expression Analysis (LTEA) Assay for ABC Transporter (ABCC3) using HepaRG (AID 2283462). The gist of the method:
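Transcriptional change of ABCC3 in HepaRG after 48 h treatment, determined by qRT-PCR normalized to endogenous controls. Concentrations spanned eight half-log steps to 100 uM in 0.5% DMSO.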

Calls of active or inactive are those of the source. How the source made its calls: active means hit-call score of the fitted dose curve at least 0.9, where 1 is the maximum; inactive means score below 0.9.

Chain of Broad substrate specificity ATP-binding cassette transporter ABCG2 (Homo sapiens) (Q9UNQ0 whole entry, looked up): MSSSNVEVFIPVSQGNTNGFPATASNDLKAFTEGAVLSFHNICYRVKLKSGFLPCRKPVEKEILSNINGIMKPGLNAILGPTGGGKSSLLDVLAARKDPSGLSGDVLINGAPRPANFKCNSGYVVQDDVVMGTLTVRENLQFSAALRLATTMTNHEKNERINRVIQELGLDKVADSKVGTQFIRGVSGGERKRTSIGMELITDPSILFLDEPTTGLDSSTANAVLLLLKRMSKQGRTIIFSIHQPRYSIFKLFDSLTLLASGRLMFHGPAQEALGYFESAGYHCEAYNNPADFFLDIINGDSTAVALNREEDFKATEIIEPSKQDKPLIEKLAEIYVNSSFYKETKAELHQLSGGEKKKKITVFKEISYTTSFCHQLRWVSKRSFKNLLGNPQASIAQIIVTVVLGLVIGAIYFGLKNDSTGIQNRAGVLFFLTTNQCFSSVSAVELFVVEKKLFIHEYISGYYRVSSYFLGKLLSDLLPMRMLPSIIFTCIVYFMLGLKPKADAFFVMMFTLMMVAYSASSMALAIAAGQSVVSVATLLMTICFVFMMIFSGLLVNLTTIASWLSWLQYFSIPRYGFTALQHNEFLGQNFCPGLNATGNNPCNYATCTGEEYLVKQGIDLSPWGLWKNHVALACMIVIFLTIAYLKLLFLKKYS

In the case of `CCCCC(CC)COC(=O)CCCCC(=O)OCC(CC)CCCC` (stereo not drawn), the result in assay [1], in [2], in [3], in [4], in assay [5] and in [6] was inactive. The compound was called inactive in [7], in assay [8], in [9], in assay [10], in assay [11] and in assay [12]. Further, the call in assay [13], in [14], in assay [15], in assay [16] and in [17] was inactive.
As for `O=C(O)Cc1cc(I)c(Oc2cc(I)c(O)c(I)c2)c(I)c1`, the half-maximal activity concentration (AC50) in assay [2] was 33.5 µM (active); in assay [18], 33.5 µM (active); in assay [3], 45.4 µM (active); in assay [4], 58.1 µM (active); in assay [6], 33.5 µM (active); in assay [7], 50.7 µM (active). Moreover, the AC50 in [8] is 50.2 µM (active); in [9] it was 24.8 µM (active); in assay [11], 55.4 µM (active); in [12] it was 19.9 µM (active); in assay [13], 57.7 µM (active); in assay [14], 51.7 µM (active). Moreover, the AC50 in assay [16] is 56.8 µM (active); in assay [17] it was 13.6 µM (active). Further, the compound was classed as inactive in [5] and in assay [10].
For `CCCCCCCCCCCCc1ccccc1S(=O)(=O)O`, the outcome in assay [1], in assay [2], in [6], in assay [8], in assay [10] and in assay [11] was inactive. The AC50 in [3] is 88.9 µM (active); in [4] it was 83.3 µM (active); in assay [5], 30.6 µM (active); in [7], 88.4 µM (active); in assay [9], 87.9 µM (active); in [12], 85.7 µM (active). For the same compound, the AC50 was 12.3 µM (active) in [13], 50 µM (active) in [14], 11.7 µM (active) in assay [16] and 91.6 µM (active) in assay [17].
For `CC(C)(C)c1cccc(C(C)(C)C)c1O`, the outcome in assay [2], in assay [3], in assay [4], in [5], in assay [6] and in assay [7] was inactive. The compound was called inactive in assay [8], in assay [9], in assay [10], in [11], in assay [19] and in assay [12]. Moreover, the compound was classed as inactive in assay [13], in [14], in assay [15], in [16] and in assay [17].
For `CC(C)CCCCCCOC(=O)CCCCC(=O)OCCCCCCC(C)C`, the compound was called inactive in [1], in assay [2], in [3], in assay [4], in assay [6] and in assay [7]. In addition, the compound was classed as inactive in [8], in assay [9], in assay [10], in assay [11], in assay [12] and in [13]. Also, the result in assay [14], in assay [15], in assay [16] and in assay [17] was inactive. Further, the AC50 in [5] was 50 µM (active).

Usually AC50 stands for the concentration giving half of the maximal activity seen.
